# Assay outcomes as filed in PubChem.
# Hits are enriched below; roughly 7% of the tested compounds scored in any of these assays.
# rCAG binder = binds r(CAG) RNA repeats; r(CAG) RNA repeat, TO-PRO-1 dye displacement fluorescence; inhibition, % at 3 µM; 1.3% of 370,000 active; AID 651821;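 active = inhibition above the plate cutoff, the mean of all test compounds on that plate plus 3 SD, cut at about 35% in these data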;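 note: higher means more dye released from RNA so lower well fluorescence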
# ADAM10 inh = inhibitors of human ADAM10 | O14672 | inhibition, % at 7 µM | AID 720582 | recombinant ADAM10, EDANS/DABCYL FRET peptide cleavage, 3 h | 0.62% of 370,000 active;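 active = inhibition above a per-campaign cutoff equal to the mean of compounds falling between control-based bounds plus 3 SD, cut at about 20% in these data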
# Target sequence (O14672 214-748 limits assumed): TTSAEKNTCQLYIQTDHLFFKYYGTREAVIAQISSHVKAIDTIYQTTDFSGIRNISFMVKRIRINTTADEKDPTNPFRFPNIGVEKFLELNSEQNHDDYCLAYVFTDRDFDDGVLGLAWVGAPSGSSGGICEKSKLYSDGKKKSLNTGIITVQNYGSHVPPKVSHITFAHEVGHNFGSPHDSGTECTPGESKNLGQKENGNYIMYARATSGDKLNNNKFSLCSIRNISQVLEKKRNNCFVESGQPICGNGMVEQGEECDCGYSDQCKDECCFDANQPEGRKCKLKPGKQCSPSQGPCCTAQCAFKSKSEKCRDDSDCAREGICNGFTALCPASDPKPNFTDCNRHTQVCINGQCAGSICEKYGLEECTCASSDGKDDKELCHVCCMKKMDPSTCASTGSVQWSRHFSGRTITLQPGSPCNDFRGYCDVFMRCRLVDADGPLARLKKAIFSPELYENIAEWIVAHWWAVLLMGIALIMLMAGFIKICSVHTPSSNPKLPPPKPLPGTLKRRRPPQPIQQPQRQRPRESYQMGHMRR
# KLK7 zymogen act = activators of human kallikrein-7 zymogen | purified proKLK7, EDANS-DABCYL substrate fluorescence; 100% is mature enzyme control, 0% vehicle | AID 652039 | activation, % at 7 µM | 0.9% of 370,000 active;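 active = activation above the mean of all tested compounds plus 3 SD, computed per campaign excluding outliers beyond control limits, cut at about 13% in these data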
# ADAM17 inh = ADAM17 inhibition, QFRET primary screen; P78536; recombinant ADAM17, EDANS/DABCYL FRET peptide cleavage; inhibition, % at 6.95 µM; 0.83% of 370,000 active; AID 720648;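 active = inhibition above the mean of compounds lying between control limits plus 3 SD, set per campaign, cut at about 8.5% in these data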
# GRIN3A LBD mod = NR3A (human) ligand-binding domain modulation; NR3A LBD differential scanning fluorimetry, Tm shift; 0% = protein alone, 100% = glycine-bound protein; Tm shift relative to glycine control, % at 25 µM; 2.5% of 340,000 active; AID 1259313;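 active = melting temperature shift of at least 10% of the positive control shift, at one fixed dose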
# AHR activator = activates the human aryl hydrocarbon receptor; AHR-responsive luciferase reporter cells, luminescence; activation, % at 5 µM; AID 2796; 2.5% of 320,000 active; in the data active = activation above about 47%
# A number is an active result; – = inactive; · = not tested or not shown.
SMILES,rCAG binder,ADAM10 inh,KLK7 zymogen act,ADAM17 inh,GRIN3A LBD mod,AHR activator
Cc1nc2c(cc1C#N)C(=O)c1ccccc1-2,–,–,–,–,–,159.2
COC(=O)C1=CN(CC2CCCO2)C=C(C(=O)OC)C1c1ccccc1C(F)(F)F (stereo not drawn),–,–,–,–,–,–
O=C1N/C(=C/c2ccc(N3CCOCC3)cc2)C(=O)N1Cc1ccc(F)cc1,–,–,–,–,–,50.9
O=[N+]([O-])c1ccc(C2=NN(c3ccccc3)C(c3ccco3)C2)cc1 (stereo not drawn),–,–,–,–,339,·
COCCNC(=O)C1(C)CCN(C(=O)c2ccc(C(F)(F)F)nc2C)C1 (stereo not drawn),–,–,–,–,·,·
Nc1nonc1-n1nnc(C(=O)N/N=C/c2cccc(Cl)c2)c1-c1cccs1,–,–,–,–,27.1,–
O=C(Nc1c2c(nn1-c1cccc(Cl)c1)CS(=O)(=O)C2)c1ccco1,–,–,–,–,–,–
COC(=O)c1ccc(C2C(C(=O)c3cc4ccccc4o3)=C(O)C(=O)N2c2cc(C)on2)cc1 (stereo not drawn),–,–,–,–,–,–
CCN(CC)C(=O)CC[C@H]1CC[C@]2(CCCN(Cc3nccn3C)C2)O1,–,–,–,–,·,·
Cc1ccc(-c2csc3ncnc(NS(=O)(=O)c4ccc(Cl)cc4)c23)cc1,–,–,–,–,15.5,–
C=CCSc1nc2sc3c(c2c(=O)n1CC=C)CCc1ccccc1-3,–,–,–,–,–,–
Nc1nnc(-c2ccc(Cl)cc2Cl)s1,–,–,–,–,12,–
COc1ccc(-c2sc3ccc(OC)cc3c2-c2ccc(OC)nc2)cc1,–,–,–,–,–,–
COc1ccc(NC(=O)CC2C(=O)N(c3cccc(OC)c3)C(=O)N2CCC(C)C)cc1 (stereo not drawn),–,–,–,–,11.2,–
Cn1nc(-c2ccccc2)cc1NC(=O)c1ccccc1,–,–,–,–,–,–
Cc1cccc(NC(=O)C2C3CCC4C(CCC32)C4(Cl)Cl)c1 (stereo not drawn),–,–,–,–,13,–
O=C(Cc1cccs1)Nc1nnc(-c2ccccc2)s1,–,–,–,–,–,–
O=C(CSc1ccc(Cl)cc1)Nc1ccc(-c2nc3ccccc3[nH]2)cc1,–,–,–,–,37,–
COc1ccc(C2=Nc3ccccc3N(C(=O)c3ccc(C(F)(F)F)cc3)C2C(=O)NCc2ccccc2)cc1 (stereo not drawn),–,–,–,–,·,·
COC1=C[C@H](C(=O)NCc2ccc(OC)cc2)C(C)C(c2ccccc2)CC1=O (stereo partly drawn),–,–,–,–,·,·
CN1C(=O)C2(N=c3ccccc3=N2)c2ccccc21,·,·,·,·,–,51
CC(=O)Nc1ccc(NC(=S)NC(=O)/C=C/c2ccc(Cl)cc2)cc1,–,–,–,–,–,–
CC1CCN(Cc2c(C(=O)N/N=C/c3cccc(C(F)(F)F)c3)nnn2-c2nonc2N)CC1,–,–,–,–,16,–
CN(C)/N=C/c1ccc([N+](=O)[O-])cc1[N+](=O)[O-],–,–,–,–,–,59
O=[N+]([O-])c1ccc(-c2nc(NCc3ccccc3)c3ccccc3n2)cc1,–,–,–,–,50,–
SMILES,rCAG binder,ADAM10 inh,KLK7 zymogen act,ADAM17 inh,GRIN3A LBD mod,AHR activator
CC(/C=C/c1ccc(N(C)C)cc1)=N\N=C(/N)SC1CC(=O)N(c2ccc(C(=O)O)cc2)C1=O (stereo not drawn),–,–,–,–,–,–
CCCCN1CC(COCc2ccccc2)Oc2cccc(F)c2S1(=O)=O (stereo not drawn),–,–,–,–,14,·
Cc1nnc(N/N=C/c2ccc(-c3ccc(Br)cc3)o2)n1N,–,–,–,–,–,49.4
COc1ccc(Nc2nc3ccccc3n3cnnc23)cc1,–,–,–,–,–,71.7
CCOc1ccccc1NC(=O)c1c(Br)cnn1C,–,–,–,–,–,59
Nc1nonc1-n1nnc(C(=O)N/N=C/c2cc(Br)cs2)c1-c1ccccc1,–,–,–,–,14.8,–
COC(=O)c1c(C(=O)OC)c2ccncn2c1Cl,–,–,–,–,–,74.0
CC(=O)C1(C(=O)NC2CCCC2)CC(c2ccccc2C(F)(F)F)=NO1 (stereo not drawn),–,–,–,–,·,·
Cc1c(C)c2ccc(OCC(=O)N[C@@H](Cc3c[nH]c4ccccc34)C(=O)O)cc2oc1=O,–,–,–,–,–,–
CC(C)C[C@H]1CN([C@@H](CC(C)C)CN2CCCC2CN2C(=S)NC[C@@H]2Cc2ccc(O)cc2)C(=S)N1CC1CCCCC1 (stereo partly drawn),–,–,–,–,13,·
Cc1cccc(C(=O)Nc2c(-c3ccccc3)nc3ncccn23)c1,–,–,–,–,·,·
COc1ccccc1S(=O)(=O)Cc1ccc(C(=O)N2CCN(c3ccccn3)CC2)o1,·,·,·,·,–,66
CCC(=O)Nc1ccc(NC(=O)/C=C/c2ccc(Cl)cc2)cc1,–,–,–,–,19.6,–
CN1OC[C@@H]2CN(CC3CCCCC3)[C@H](c3ccc(-c4ccc(C#N)cc4)cc3)C[C@@H]21,–,–,–,–,·,·
O=C(Nc1ccc2ccccc2c1)C1CC2CCC1C2 (stereo not drawn),·,–,·,–,·,·
CCN(CC)c1nc(N2CCN(CCO)CC2)nc2ccccc12,–,–,–,–,–,–
Cc1cc([N+](=O)[O-])ccc1NC(=O)c1cncc(Br)c1,–,–,–,–,–,–
CN(N)c1nc(-c2ccccc2)cc(-c2ccccc2)n1,–,–,–,–,–,66.3
Cc1noc(C)c1S(=O)(=O)N1CCCc2nc(-c3ccc(F)cc3)ccc21,–,–,–,–,·,·
CC(=O)Cc1nsc(NC(=O)c2cn(-c3ccccc3)nc2-c2ccc(Br)cc2)n1,–,–,–,–,31.4,–
O=C(c1ccccc1Cl)c1c(O)c2ccccc2oc1=O,–,–,–,–,–,55
CN1CC=C2C(C#N)=C(N)C(C#N)(C#N)C(CCc3ccccc3)C2C1 (stereo not drawn),·,·,·,·,–,56
CCC[C@H]1[C@@H](NC(=O)C2CCOC2)CC[C@@]23CCCN2C(=O)CCC[C@@H]13 (stereo partly drawn),·,–,·,–,·,·
CC(C)(C)c1ccc(C(=O)N/C(N)=N/c2nc3ccccc3o2)cc1,·,·,·,·,–,–
Cc1ccc(NC(=O)CCC(=O)NNC(=O)COc2ccccc2)cc1C,–,–,–,–,–,68
CC(C)NC(=O)N(C)C[C@H]1OCc2cn(nn2)CCCC(=O)N([C@H](C)CO)C[C@@H]1C,–,–,–,–,·,·
O=c1[nH]c(/C=C/c2ccccc2[N+](=O)[O-])nc2ccccc12,–,–,–,–,–,79
O=C(Nc1ccc(Cl)cc1[N+](=O)[O-])c1ccc2c(c1)OCCO2,–,–,–,–,–,–
O=C(/C=C/c1ccc(-c2ccccc2)cc1)NC1=NCCS1,·,–,·,–,·,·
